According to PubChem BioAssay AID2014 (Sanford-Burnham Center for Chemical Genomics, 2009):
The whole screen tested about 290,000 compounds, of which about 3,000 (1%) were called active. The rule behind the calls is not given here. What follows is part of a selection rich in actives, with near analogues and random picks from the rest.

Target: Polyadenylate-binding protein 1 (Homo sapiens) (UniProt P11940)
Experiment: blockers of PABP interaction with poly(A) – biochemical, fluorescence polarization, uHTS, primary screen (AID 2014);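 note: calls also rest on retests at 20 µM and on dose response follow-up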
Conditions: PABP-poly(A) RNA binding, stronger effect = higher value

Polyadenylate-binding protein 1 (Homo sapiens), sequence (P11940 whole entry, looked up): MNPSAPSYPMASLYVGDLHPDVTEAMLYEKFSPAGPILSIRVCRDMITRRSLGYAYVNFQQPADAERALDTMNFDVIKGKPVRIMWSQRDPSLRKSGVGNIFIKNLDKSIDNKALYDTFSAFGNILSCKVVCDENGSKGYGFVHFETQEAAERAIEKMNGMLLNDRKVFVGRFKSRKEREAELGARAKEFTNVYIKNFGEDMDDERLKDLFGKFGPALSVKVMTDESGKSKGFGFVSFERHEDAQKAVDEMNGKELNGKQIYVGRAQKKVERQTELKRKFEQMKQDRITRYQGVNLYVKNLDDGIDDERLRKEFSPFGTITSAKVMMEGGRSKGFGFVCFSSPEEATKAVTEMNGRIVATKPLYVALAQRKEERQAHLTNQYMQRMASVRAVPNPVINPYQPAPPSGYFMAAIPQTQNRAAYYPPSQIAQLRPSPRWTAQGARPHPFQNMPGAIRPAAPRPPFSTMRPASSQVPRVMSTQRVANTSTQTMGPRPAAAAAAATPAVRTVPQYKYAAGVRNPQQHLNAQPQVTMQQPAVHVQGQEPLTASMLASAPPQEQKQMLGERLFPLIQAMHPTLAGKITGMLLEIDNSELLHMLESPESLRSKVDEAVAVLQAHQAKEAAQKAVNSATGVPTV

Compound	inhibition (at 35 µM)	inhibition (confirmation repeats, at 20 µM) [%]
CN1CCC(OC(=O)c2cccc(F)c2)CC1	-7.8% (inactive)	–
c1ccc(CCNC2CCCCCC2)cc1	8.2% (inactive)	–
CCN1CCN(Cc2cc(OC)c3c(c2)OCO3)CC1	16.4% (inactive)	–
O=C(N/N=C/c1c(O)n(Cc2ccccc2)c(=O)[nH]c1=O)c1ccccc1	15% (active)	81.4
CN(C)CCCN=Cc1c(O)n(Cc2ccco2)c(=O)[nH]c1=O	3% (inactive)	–
COc1ccc(CNCCc2ccc3c(c2)OCO3)c(OC)c1OC	11.3% (inactive)	–
COc1ccc(CNCCc2c[nH]c3ccccc23)cc1OC	11.6% (inactive)	–
CN(C)C(=O)Oc1ccc2c(c1)O/C(=C\c1ccccc1)C2=O	-6.7% (inactive)	–
O=C(Cc1ccc(Cl)cc1)NCCN1CCN(C(=O)Cc2ccc(Cl)cc2)CC1	3.1% (inactive)	–
N#CC1=C(N)Oc2c(c(=O)oc3ccccc23)C1c1ccccc1OC(=O)c1cccs1 (stereo unspecified)	-4.4% (inactive)	–
COc1ccc(Br)cc1CNCCc1cccc(Cl)c1	3.3% (inactive)	–
CCCCC(=O)N/N=C/c1c(O)n(-c2ccccc2)c(=O)[nH]c1=O	5.3% (inactive)	–
Cc1ccc(C2CN(C)CC2C(=O)c2ccc(F)cc2)cc1 (stereo unspecified)	3.1% (inactive)	–
CCNc1nc2[nH]c(=O)c3c(c2s1)OC(N)=C(C#N)C3c1cccs1 (stereo unspecified)	68.5% (active)	–
C=CCN1C(=O)NC(=O)/C(=C/c2ccc(OCC(=O)Nc3ccc(C)cc3)cc2)C1=O	8.1% (inactive)	–
CCN(CC)C(=O)c1ccc(NC(=O)c2sccc2-c2ccccc2)cc1	-2.6% (inactive)	–
CCN1C(=O)C(=Cc2c(C)n(CC(=O)NCC3CCCO3)c3ccccc23)C(=O)N(CC)C1=S (stereo unspecified)	-3.1% (inactive)	–
O=C1CC(=O)N(Cc2ccccc2)C(=O)N1CCCCCCN1C(=O)CC(=O)N(Cc2ccccc2)C1=O	25.8% (active)	112
O=c1[nH]c(=O)n(CCc2ccc(F)cc2)c(O)c1/C=N/N1CCCCC1	-15% (inactive)	–
O=C(CN1CCCC1=O)NCCc1ccccc1	-2.9% (inactive)	–
CC(=NCC1CCCO1)c1c(O)n(-c2ccccc2)c(=O)[nH]c1=O (stereo unspecified)	-3.4% (inactive)	–
CCN(CC)CCOC(=O)c1cc2cc(COC)ccc2o1	70.7% (active)	–

Compound	inhibition (at 35 µM)	inhibition (confirmation repeats, at 20 µM) [%]
O=c1c2ccccc2nc(-c2ccco2)n1-c1ccc(Br)cn1	5.1% (inactive)	–
COc1ccccc1NC(=O)N1C[C@@H]2C[C@@H](C1)c1cccc(=O)n1C2	-1.1% (inactive)	–
c1ccc(CC2CCCCN2)cc1 (stereo unspecified)	1.7% (inactive)	–
Cc1c(Oc2cc(NN3CCCCC3)c([N+](=O)[O-])cc2[N+](=O)[O-])cccc1[N+](=O)[O-]	2.3% (inactive)	–
O=C1NC(=O)N(Cc2ccco2)C(=O)/C1=C\c1cccn1CCOc1ccccc1	10.9% (inactive)	–
COc1ccccc1OC(=O)c1ccc(C)c(S(=O)(=O)N2CCOCC2)c1	-7% (inactive)	–
COc1ccc(N2C(=O)/C(=C/c3ccco3)C(=O)NC2=S)cc1	38.7% (active)	73.3
COc1cccc(C(=O)N2C[C@H]3C[C@@H](C2)c2cccc(=O)n2C3)c1	1.4% (inactive)	–
O=C(N/N=C/c1c(O)n(C2CC2)c(=S)[nH]c1=O)c1ccccc1	0.6% (inactive)	–
O=C(N/N=C/c1c(O)n(C2CC2)c(=S)[nH]c1=O)c1ccccc1Cl	31% (inactive)	–
O=c1c2ccccc2nc(/C=C/c2ccc(F)cc2)n1-c1ccccc1O	-9.7% (inactive)	–
O=C1NC(=O)N(CCc2ccc(F)cc2)C(=O)/C1=C/C=C/c1ccccc1	-13.4% (inactive)	–
CN(C)CCN(CC1CCCN(Cc2ccccc2F)C1)C(=O)Cc1ccc(F)c(F)c1 (stereo unspecified)	0.6% (inactive)	–
COCCNC(=O)CN1C2CCC1CC(O)(c1cccnc1)C2 (stereo unspecified)	14.6% (inactive)	–
CC(C)c1ccc(OCC(=O)N2CCCN(C)CC2)cc1	-0.5% (inactive)	–
CN(C)S(=O)(=O)c1cc(C(=O)N2CCC(C(=O)O)(c3ccccc3)CC2)ccc1Cl	7.1% (inactive)	–
O=C1NC(=O)N(c2ccccc2)C(=O)/C1=C/c1ccc([N+](=O)[O-])s1	40.1% (inactive)	30.8
CC1(C)Cc2c(C#N)c(N3CCNCC3)nc(-c3ccco3)c2CS1	47.2% (active)	59.2
CC(=O)c1c(O)n(C2CCCCCC2)c(=O)[nH]c1=O	75.6% (active)	–
CC(C)(C)c1ccc(CN2C(=O)CN=C(c3ccccc3)c3ccccc32)cc1	12.1% (inactive)	–
O=C(O)COc1ccccc1/C=C1\C(=O)NC(=O)N(CCC2=CCCCC2)C1=O	53.5% (active)	–
COc1ccc(CN2C(=O)NC(=O)/C(=C\c3ccc(OC)c(OC)c3OC)C2=O)cc1	66.4% (inactive)	6.1

Compound	inhibition (at 35 µM)	inhibition (confirmation repeats, at 20 µM) [%]
COc1ccc2[nH]c3c(c2c1)CCN[C@H]3C	7.6% (inactive)	–
O=[N+]([O-])c1cnc2ccc3ccccc3c2c1	3.3% (inactive)	–
O=c1c2ccccc2nc(/C=C/c2ccco2)n1-c1ccccc1O	43.7% (active)	54.4
O=C(O)c1ccccc1NC(=O)C1C2CCC(O2)C1C(=O)O (stereo unspecified)	-8.7% (inactive)	–
Cc1cccc(NC(=O)N2CC3CC(C2)c2cccc(=O)n2C3)c1 (stereo unspecified)	-0.3% (inactive)	–
Cc1cc(/C=C2/C(=O)NC(=O)N(Cc3ccco3)C2=O)c(C)n1-c1ccc(C(=O)O)cc1	47.1% (inactive)	23.1
COc1cccc(N2C(=O)NC(=O)/C(=C\c3ccc([N+](=O)[O-])s3)C2=O)c1	-6.1% (active)	95.4
O=c1[nH]c(=O)n(CCc2ccccc2)c(O)c1/C=N/N1CCOCC1	-1.6% (inactive)	–
CCN(CC)C(=O)Oc1ccc(NC(=O)N2CCOCC2)cc1	2.1% (inactive)	–
CCC(=NCCc1ccccc1)c1c(O)n(C2CCCCC2)c(=O)[nH]c1=O	-9.2% (inactive)	–
Cn1c(O)c(C=Nc2ccc3c(c2)CCC3)c(=O)n(C)c1=O	-0.7% (inactive)	–
COc1ccc(N=Cc2c(O)n(C)c(=O)[nH]c2=O)cc1	-8.6% (inactive)	–
CN(C)c1ccc(/C=C2\CC3C4CC=C5CC(O)CCC5(C)C4CCC3(C)C2=O)cc1 (stereo unspecified)	53.3% (active)	93.6
CC(=O)Nc1ccc(C(=O)C(Cc2ccccc2)N(C)C)cc1 (stereo unspecified)	-3.6% (inactive)	–
CC1CCC(N(C)C2CCN(C)CC2)CC1 (stereo unspecified)	10.9% (inactive)	–
Cc1cccc(N2C(=O)NC(=O)/C(=C\c3cnn(-c4ccccc4)c3)C2=O)c1	-12.4% (inactive)	–
Oc1cc2c(cc1CN1CCN(c3ccccc3)CC1)OCO2	2% (inactive)	–
COc1cccc(OC)c1C(=O)NC(=S)N1C[C@H]2C[C@H](C1)c1cccc(=O)n1C2	13.3% (inactive)	–
O=c1[nH]c(=O)n(Cc2ccccc2)c(O)c1/C=N/Nc1c(F)c(F)c(F)c(F)c1F	71% (active)	–
CC(C)n1c(=O)c(C=Nc2ccc(Br)cc2)c(O)n(Cc2ccco2)c1=O	6% (active)	52
O=C(NC(=S)N1C[C@H]2C[C@H](C1)c1cccc(=O)n1C2)c1ccc(F)cc1	2.2% (inactive)	–
